# From PubChem BioAssay
# Calls of active or inactive are those of the source.
# Columns and labels:
# [1] = test system: Plasmodium falciparum Sir2 (PF13_0152, Sir2A); experiment: pfSir2 binders on small-molecule microarrays, primary screen, biochemical, small-molecule microarray, 635 nm fluorescence (AID 1098); settings: small-molecule microarray binding, fluorescence 635 nm; higher = more signal;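 note: score merges spot fluorescence intensity with its signal-to-noise ratio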
# [2] = small-molecule microarray binders of probe aDKK1, primary screen, biochemical, biotinylated probe, 635/667 nm fluorescence (AID 1099); settings: higher = more signal;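 note: score merges 667nm spot fluorescence with signal to noise across triplicate slides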
# [3] = small-molecule microarray binders of probe aCHRDL2, primary screen, biochemical, biotinylated probe, 635/667 nm fluorescence (AID 1100); settings: higher = more signal
# [4] = splicing luciferase reporter signal modulators, primary screen, spliceosome inhibition project, cell-based, HEK293, splice +/- reporter (AID 1101); settings: luminescence, 24 h, higher = more signal, called active from +8 up or from −8 down;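 note: HEK293 cells carrying a splicing-competent luciferase reporter gene; test concentration not given here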
# [5] = molecular target: Fibroblast growth factor 10 (Homo sapiens) (UniProt O15520); experiment: FGF10 binders on small-molecule microarrays, primary screen, biochemical, small-molecule microarray, 635 nm fluorescence (AID 1102); settings: FGF10 binding, fluorescence 635 nm, higher = more signal
# [6] = test system: glycogen synthase kinase-3 (GSK3A per assay name; protocol says GSK3B); experiment: GSK3 binders on small-molecule microarrays, primary screen, biochemical, small-molecule microarray, 635 nm fluorescence, GSK3A (AID 1103); settings: small-molecule microarray binding, fluorescence 635 nm; higher = more signal; note: the record names both GSK3A and GSK3B
# [7] = molecular target: Epidermal growth factor receptor (Homo sapiens) (UniProt P00533); experiment: EGFR binders on small-molecule microarrays, primary screen, biochemical, small-molecule microarray, 635 nm fluorescence (AID 1104); settings: EGFR binding, higher = more signal;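 note: score merges 667 nm emission intensity with spot signal to noise over triplicate slides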
# [8] = molecular target: Follistatin-related protein 3 (Homo sapiens) (UniProt O95633); experiment: FSTL3 binders on small-molecule microarrays, primary screen, biochemical, small-molecule microarray, 635 nm fluorescence (AID 1105); settings: FSTL3 binding, higher = more signal;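 note: score merges emission near 667 nm and signal to noise per printed spot across three slides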
# [9] = molecular target: Dickkopf-related protein 1 (Homo sapiens) (UniProt O94907); experiment: DKK1 binders on small-molecule microarrays, primary screen, biochemical, small-molecule microarray, 635 nm fluorescence scan (AID 1106); settings: DKK1 binding, higher = more signal;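 note: score merges emission near 667 nm with signal to noise over three replicate slides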
# [10] = test system: Inhibin beta A chain (activin A); experiment: INHBA (activin A) binders on microarrays, primary screen, biochemical, small-molecule microarray, 635 nm fluorescence scan (AID 1107); settings: small-molecule microarray binding, higher = more signal;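 note: mouse activin A protein probed at 4.33 µg/mL on printed slides; score merges bound-protein fluorescence near 667 nm with spot signal-to-noise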
# [11] = test system: Human papillomavirus type 1a protein E7 (residues 44-93); experiment: HPV1a E7 fragment binders on microarrays, primary screen, biochemical, small-molecule microarray, residues 44-93, 635 nm fluorescence (AID 1108); settings: small-molecule microarray binding, fluorescence 635 nm; higher = more signal;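 note: E7 fragment applied at 1 µg/mL in TBST for 1 h at 4 C; score combines spot fluorescence with its signal to noise ratio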
# [12] = modulators of HCV replicon luciferase signal, primary screen, HCV replication inhibitor project, Huh7 cells, luciferase reporter (AID 1109); settings: 48 h, higher = more signal;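 note: huh7 hepatoma cells harbouring a luciferase neomycin HCV replicon reporter; luciferase luminescence as measure of HCV replicon replication; test concentration not given here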
# [13] = molecular target: Left-right determination factor 2 (Homo sapiens) (UniProt O00292); experiment: LEFTY2 binders on small-molecule microarrays, primary screen, biochemical, small-molecule microarray, 635 nm fluorescence scan (AID 1110); settings: LEFTY2 binding, higher = more signal
# [14] = molecular target: Calmodulin-1 (Homo sapiens) (UniProt P0DP23); experiment: CALM1 binders on microarrays, EGTA buffer, profiling panel, biochemical, small-molecule microarray, Cy5-labelled CALM1 (AID 1111); settings: Cy5-CALM1 binding fluorescence, higher = more signal;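 note: labelled calmodulin applied in Tris saline Tween buffer holding calcium plus EGTA and DTT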
# [15] = molecular target: Calmodulin-1 (Homo sapiens) (UniProt P0DP23); experiment: calcium-bound CALM1 binders on microarrays, profiling panel, artefact control for SMM control-protein annotation, biochemical, small-molecule microarray, Cy5-labelled CALM1, plus calcium (AID 1112); settings: Cy5-CALM1 binding fluorescence, higher = more signal;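 note: score merges spot fluorescence with signal to noise from triplicate slides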
# [16] = small-molecule microarray binders of probe aWnt5a, primary screen, biochemical, biotinylated probe, 635/667 nm fluorescence (AID 1113); settings: higher = more signal;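 note: score merges 667 nm fluorescence intensity with signal-to-noise per printed feature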
# [17] = small-molecule microarray binders of probe aShh, primary screen, biochemical, biotinylated probe, 635/667 nm fluorescence (AID 1114); settings: higher = more signal;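 note: probe is biotin-labelled aShh protein from a stem cell growth factor screen; measures binding of labelled protein to compounds printed on the slide; score merges feature fluorescence at 667 nm with signal-to-noise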
# [18] = small-molecule microarray binders of probe aNog, primary screen, biochemical, biotinylated probe, 635/667 nm fluorescence (AID 1115); settings: higher = more signal;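 note: probe is biotinylated aNog protein used at 0.15 µg/mL for 1 h at 4 C; z-score combines 667 nm fluorescence of each spot with its signal to noise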
# [19] = molecular target: Torsin-1A-interacting protein 1 (Homo sapiens) (UniProt Q5JTV8); experiment: LAP1 binders from COS7 cell lysate, primary screen, small-molecule microarray, 635/667 nm fluorescence (AID 1116); settings: COS7-hLAP1 lysate binding, 635 nm fluorescence, higher = more signal
# [20] = molecular target: Alpha-bungarotoxin (Bungarus multicinctus) (UniProt P60615); experiment: alpha-bungarotoxin binders on microarray, profiling panel, artefact control for SMM control protein annotation, biochemical, small-molecule microarray, Alexa647 label, 635/667 nm fluorescence (AID 1117); settings: alpha-BTX-A647 binding fluorescence, higher = more signal
# Chain of Alpha-bungarotoxin (Bungarus multicinctus) (P60615 whole entry, looked up): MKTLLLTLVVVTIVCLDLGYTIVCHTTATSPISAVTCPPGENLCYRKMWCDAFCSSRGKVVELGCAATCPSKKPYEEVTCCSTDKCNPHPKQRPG
# Chain of Left-right determination factor 2 (Homo sapiens) (O00292 whole entry, looked up): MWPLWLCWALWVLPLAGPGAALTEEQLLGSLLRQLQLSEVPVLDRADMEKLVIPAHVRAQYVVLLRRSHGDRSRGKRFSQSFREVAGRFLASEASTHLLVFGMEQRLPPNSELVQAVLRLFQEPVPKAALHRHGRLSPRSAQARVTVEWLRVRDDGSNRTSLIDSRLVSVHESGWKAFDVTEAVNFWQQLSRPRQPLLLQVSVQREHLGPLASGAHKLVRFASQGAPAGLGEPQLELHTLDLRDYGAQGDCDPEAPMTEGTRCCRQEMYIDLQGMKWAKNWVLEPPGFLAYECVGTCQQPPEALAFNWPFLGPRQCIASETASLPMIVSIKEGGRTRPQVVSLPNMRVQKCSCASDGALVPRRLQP
# Chain of Follistatin-related protein 3 (Homo sapiens) (O95633 whole entry, looked up): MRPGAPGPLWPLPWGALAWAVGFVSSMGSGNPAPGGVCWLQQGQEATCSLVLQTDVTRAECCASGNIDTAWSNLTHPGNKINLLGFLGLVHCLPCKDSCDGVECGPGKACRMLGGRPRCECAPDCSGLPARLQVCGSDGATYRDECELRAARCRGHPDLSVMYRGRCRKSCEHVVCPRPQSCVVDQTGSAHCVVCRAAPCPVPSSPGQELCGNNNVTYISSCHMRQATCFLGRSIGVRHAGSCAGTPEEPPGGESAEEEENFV
# Chain of Dickkopf-related protein 1 (Homo sapiens) (O94907 whole entry, looked up): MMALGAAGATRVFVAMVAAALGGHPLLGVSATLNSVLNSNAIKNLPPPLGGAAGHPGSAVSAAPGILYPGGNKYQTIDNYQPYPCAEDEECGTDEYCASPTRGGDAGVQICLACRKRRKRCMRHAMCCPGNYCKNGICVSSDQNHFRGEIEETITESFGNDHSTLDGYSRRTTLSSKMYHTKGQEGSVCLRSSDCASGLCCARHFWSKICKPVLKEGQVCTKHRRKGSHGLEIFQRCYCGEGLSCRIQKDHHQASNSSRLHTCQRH
# Chain of Epidermal growth factor receptor (Homo sapiens) (P00533 whole entry, looked up): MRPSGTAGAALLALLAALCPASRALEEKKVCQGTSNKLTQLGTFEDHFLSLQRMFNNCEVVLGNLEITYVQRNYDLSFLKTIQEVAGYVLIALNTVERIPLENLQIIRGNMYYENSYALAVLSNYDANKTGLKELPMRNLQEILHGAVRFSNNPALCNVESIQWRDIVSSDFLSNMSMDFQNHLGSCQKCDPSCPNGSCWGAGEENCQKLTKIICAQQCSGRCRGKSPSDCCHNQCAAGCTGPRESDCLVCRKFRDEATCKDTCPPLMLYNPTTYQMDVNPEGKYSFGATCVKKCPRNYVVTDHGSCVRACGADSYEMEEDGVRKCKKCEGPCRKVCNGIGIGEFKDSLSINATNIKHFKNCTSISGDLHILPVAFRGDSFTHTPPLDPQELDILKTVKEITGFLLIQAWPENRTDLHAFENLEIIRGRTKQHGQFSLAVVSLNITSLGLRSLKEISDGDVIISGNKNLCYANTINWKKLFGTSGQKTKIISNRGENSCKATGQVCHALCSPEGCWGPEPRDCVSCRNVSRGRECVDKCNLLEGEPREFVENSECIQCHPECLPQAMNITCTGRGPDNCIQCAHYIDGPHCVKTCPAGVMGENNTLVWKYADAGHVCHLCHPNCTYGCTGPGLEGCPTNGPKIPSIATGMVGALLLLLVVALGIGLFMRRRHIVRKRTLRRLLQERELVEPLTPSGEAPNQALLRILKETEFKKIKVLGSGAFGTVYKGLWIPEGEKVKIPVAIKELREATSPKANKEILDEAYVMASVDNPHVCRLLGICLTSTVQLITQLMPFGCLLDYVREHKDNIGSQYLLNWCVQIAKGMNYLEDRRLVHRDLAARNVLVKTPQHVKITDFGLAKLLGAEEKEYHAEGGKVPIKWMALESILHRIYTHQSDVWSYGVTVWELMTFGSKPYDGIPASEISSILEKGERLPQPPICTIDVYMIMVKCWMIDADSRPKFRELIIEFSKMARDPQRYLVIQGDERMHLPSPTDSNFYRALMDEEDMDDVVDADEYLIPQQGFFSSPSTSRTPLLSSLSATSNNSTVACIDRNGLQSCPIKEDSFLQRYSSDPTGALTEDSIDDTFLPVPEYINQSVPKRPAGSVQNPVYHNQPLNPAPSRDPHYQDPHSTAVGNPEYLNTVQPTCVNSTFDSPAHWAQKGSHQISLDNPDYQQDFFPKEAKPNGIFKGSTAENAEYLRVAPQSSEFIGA
# Chain of Fibroblast growth factor 10 (Homo sapiens) (O15520 whole entry, looked up): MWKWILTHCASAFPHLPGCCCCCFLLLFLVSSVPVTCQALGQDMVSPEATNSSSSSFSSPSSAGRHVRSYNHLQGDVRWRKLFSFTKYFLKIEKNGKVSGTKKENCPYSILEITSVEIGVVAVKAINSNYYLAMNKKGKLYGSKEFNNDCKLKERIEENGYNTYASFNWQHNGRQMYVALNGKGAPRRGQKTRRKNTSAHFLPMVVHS
# Chain of Torsin-1A-interacting protein 1 (Homo sapiens) (Q5JTV8 whole entry, looked up): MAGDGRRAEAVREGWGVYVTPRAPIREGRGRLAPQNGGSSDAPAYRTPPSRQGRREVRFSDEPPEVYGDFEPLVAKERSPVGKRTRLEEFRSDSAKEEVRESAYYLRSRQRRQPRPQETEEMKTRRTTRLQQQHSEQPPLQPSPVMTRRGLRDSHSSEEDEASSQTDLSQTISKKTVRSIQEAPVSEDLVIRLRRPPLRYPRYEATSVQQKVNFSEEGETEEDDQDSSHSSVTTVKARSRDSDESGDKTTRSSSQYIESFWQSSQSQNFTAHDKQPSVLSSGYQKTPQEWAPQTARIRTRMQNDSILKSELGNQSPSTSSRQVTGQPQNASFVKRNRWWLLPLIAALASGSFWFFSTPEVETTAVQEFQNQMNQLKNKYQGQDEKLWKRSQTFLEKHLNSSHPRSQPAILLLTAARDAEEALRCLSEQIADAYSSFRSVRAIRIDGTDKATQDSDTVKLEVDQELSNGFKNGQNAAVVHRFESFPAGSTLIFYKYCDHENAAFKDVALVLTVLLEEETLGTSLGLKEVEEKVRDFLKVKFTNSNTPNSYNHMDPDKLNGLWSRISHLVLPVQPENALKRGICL
SMILES,composite z-score [1],composite z-score [2],composite z-score [3],z-score [4],composite z-score [5],composite z-score [6],composite z-score [7],composite z-score [8],composite z-score [9],composite z-score [10],composite z-score [11],z-score [12],composite z-score [13],composite z-score [14],composite z-score [15],composite z-score [16],composite z-score [17],composite z-score [18],composite z-score [19],composite z-score [20]
CC(=O)NCCCC[C@@H]1NC(=O)[C@H]2C[C@@H](C(=O)NCCCC[N+](C)(C)C)[C@@H](c3cccc(OCCO)c3)N2C1=O,0.0726,0.186,-0.201,-0.307 (inactive),1.37,0.536,1.17,1.54,1.83,-0.416,-0.194,-1.08,1.47,-2.42,-1.62,0.027,0.0121,-0.122,1.04,0.604
NC(=O)NCC#Cc1ccc2c(c1)[C@]1(C(=O)N2)[C@H](C(=O)NC[C@H](O)c2ccccc2)[C@H]2C(=O)O[C@H](c3ccccc3)[C@H](c3ccccc3)N2[C@@H]1c1ccc(OCCO)cc1,0.0395,0.72,0.879,0.822 (inactive),0.566,0.0382,-0.464,0.0489,-0.246,1.04,1.25,-1.22,-0.461,0.616,0.541,-0.143,-0.0769,-0.418,0.863,1.43
CCCCCCc1nc(-c2cc(C)c(OC)c(C)c2)c(C)c2c1[Si](C(C)C)(C(C)C)OC2,-0.17,0.101,-0.178,-1.9 (inactive),-0.722,-0.644,0.202,-0.0761,0.0434,0.737,-0.226,0.791,-0.0571,-0.357,0.34,-0.0445,0.184,0.116,-0.116,-0.0116
CCOC(=O)C1=CC[C@@H](c2ccc(OCc3ccccc3)c(OC)c2)N(S(=O)(=O)c2ccc(C)cc2)[C@H]1c1ccc(SC)cc1,1.26,0.842,1.04,0.236 (inactive),1.1,0.587,0.838,1.12,0.174,0.994,1.4,-1.75,0.458,1.23,0.298,0.155,0.0659,1.1,0.746,0.573
COc1ccc(C(O)C2C=CC3C(=O)N(c4ccccc4)C(=O)C3N2Nc2ccc([N+](=O)[O-])cc2)cc1 (stereo not given),1.43,1.37,1.23,0.304 (inactive),0.774,0.998,0.0207,0.952,-0.655,0.918,0.487,-0.925,-0.425,1.45,0.622,0.315,0.109,-0.064,1.66,1.32
O=C1OCC=C[C@H]2OC34C=CCN(Cn5nnc6ccccc65)C(=O)[C@H]3N(CCCO)C(=O)[C@@H]4[C@@H]12 (stereo not given in full),-0.0241,-0.0481,0.368,-1.26 (inactive),-0.21,-1.08,-0.577,-1.39,-0.448,0.839,-0.408,0.424,-0.573,-0.0941,0.449,-0.26,0.381,0.0517,0.529,-1.11
OCC1CC(c2ccccc2)=NO1 (stereo not given),0.0686,-0.217,-0.354,-0.0813 (inactive),0.0912,0.0016,0.37,-0.0588,0.473,0.685,-1.07,0.381,0.43,-0.759,-0.445,-0.0084,-0.248,0.21,0.19,-0.0251
CCOC(=O)C[C@H]1[C@H](OC(=O)c2cc3ccccc3oc2=O)[C@@H](NC(=O)c2ccc(-c3ccccc3)cc2)c2cc(OCCCO)ccc2N1C(=O)c1ccccc1,1.17,-0.24,-0.466,-1.38 (inactive),1.02,1.04,0.613,1.05,1.22,0.479,1.4,-0.659,1.16,0.536,-0.15,-0.0203,0.199,0.161,0.959,0.727
O=C1O[C@H](c2ccccc2)[C@H](c2ccccc2)N2[C@H]1[C@@H](C(=O)O)[C@]1(C(=O)Nc3ccc(C#CC4=CCCCC4)cc31)[C@H]2c1ccc(O)cc1,1.37,-0.0007,0.0645,-0.824 (inactive),1.06,0.908,0.23,0.844,1.11,0.855,1.33,-0.955,0.658,-0.461,-0.283,-0.0792,0.0284,-0.213,0.499,-0.188
CC(c1ccccc1)C(O)C1C=CC2C(=O)N(c3ccccc3)C(=O)C2N1Nc1ccc([N+](=O)[O-])cc1 (stereo not given),1.38,0.831,0.862,-0.43 (inactive),0.781,1.3,0.424,1.23,-0.405,0.854,1.46,-0.0504,0.365,0.93,0.328,-0.001,-0.0146,0.457,0.464,1.53
COCCCNC(=O)[C@@]1(Cc2ccccc2N=[N+]=[N-])COC(c2ccc(OCCCO)cc2)=N1,0.955,0.516,1.17,0.989 (inactive),0.475,-0.331,-0.027,-0.121,-0.599,1.61,1.44,-0.899,0.185,1.43,0.414,0.0165,0.284,0.747,2,2.18
COc1ccc([Si](C)(C)[C@@H]2[C@@H](CC(=O)N(CCO)Cc3ccccc3)O[C@]3(C(=O)N(Cc4cccc(N5C(=O)c6cccc7cccc5c67)c4)c4ccccc43)[C@H]2C)cc1,1.5,-0.277,0.246,-1.11 (inactive),0.0691,-0.727,0.412,1.4,0.816,0.539,-0.726,-3.94,0.882,0.222,0.234,-0.1,-0.209,-0.424,0.566,0.389
